Targets with a hit are over-represented here; the source holds about 7,900 in all. About 0.6% of all pairs of compound and target were hits.

Sequence of UniProt Q9HCC0 (Q9HCC0 whole entry, looked up): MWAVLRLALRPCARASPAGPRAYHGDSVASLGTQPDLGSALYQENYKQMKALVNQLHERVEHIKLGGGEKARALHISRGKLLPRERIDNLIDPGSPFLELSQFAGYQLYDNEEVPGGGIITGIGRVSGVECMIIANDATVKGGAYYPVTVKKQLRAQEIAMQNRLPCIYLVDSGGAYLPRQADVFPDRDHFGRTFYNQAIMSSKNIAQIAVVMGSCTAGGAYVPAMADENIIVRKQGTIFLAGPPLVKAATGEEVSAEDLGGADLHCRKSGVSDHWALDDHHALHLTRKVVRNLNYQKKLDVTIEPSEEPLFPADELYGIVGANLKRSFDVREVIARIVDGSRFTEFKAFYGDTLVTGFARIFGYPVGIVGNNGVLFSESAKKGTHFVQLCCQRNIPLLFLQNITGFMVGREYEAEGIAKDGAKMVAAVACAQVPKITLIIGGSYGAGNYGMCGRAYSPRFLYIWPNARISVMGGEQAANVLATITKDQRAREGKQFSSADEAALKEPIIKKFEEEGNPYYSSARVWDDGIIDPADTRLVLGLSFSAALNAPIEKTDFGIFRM
Sequence of UniProt Q92615 (Q92615 whole entry, looked up): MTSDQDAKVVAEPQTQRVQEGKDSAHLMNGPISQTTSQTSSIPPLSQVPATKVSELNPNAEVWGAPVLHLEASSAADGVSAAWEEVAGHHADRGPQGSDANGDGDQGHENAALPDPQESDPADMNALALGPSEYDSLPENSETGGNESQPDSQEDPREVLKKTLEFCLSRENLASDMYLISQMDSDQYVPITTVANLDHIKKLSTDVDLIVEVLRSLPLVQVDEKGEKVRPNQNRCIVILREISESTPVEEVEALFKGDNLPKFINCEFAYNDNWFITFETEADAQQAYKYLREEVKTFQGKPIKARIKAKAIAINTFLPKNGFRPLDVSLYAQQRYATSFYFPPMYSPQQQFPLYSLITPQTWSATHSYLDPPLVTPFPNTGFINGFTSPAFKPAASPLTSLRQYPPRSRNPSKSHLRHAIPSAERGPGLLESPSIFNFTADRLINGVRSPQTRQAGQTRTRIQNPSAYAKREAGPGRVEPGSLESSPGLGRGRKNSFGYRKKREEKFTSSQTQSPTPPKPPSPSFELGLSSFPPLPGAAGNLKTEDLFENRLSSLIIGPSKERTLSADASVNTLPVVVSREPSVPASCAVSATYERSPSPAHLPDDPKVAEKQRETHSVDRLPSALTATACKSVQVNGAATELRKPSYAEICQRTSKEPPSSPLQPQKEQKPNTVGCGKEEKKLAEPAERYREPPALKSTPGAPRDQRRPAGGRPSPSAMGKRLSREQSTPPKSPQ
Sequence of UniProt Q9UBF1 (Q9UBF1 whole entry, looked up): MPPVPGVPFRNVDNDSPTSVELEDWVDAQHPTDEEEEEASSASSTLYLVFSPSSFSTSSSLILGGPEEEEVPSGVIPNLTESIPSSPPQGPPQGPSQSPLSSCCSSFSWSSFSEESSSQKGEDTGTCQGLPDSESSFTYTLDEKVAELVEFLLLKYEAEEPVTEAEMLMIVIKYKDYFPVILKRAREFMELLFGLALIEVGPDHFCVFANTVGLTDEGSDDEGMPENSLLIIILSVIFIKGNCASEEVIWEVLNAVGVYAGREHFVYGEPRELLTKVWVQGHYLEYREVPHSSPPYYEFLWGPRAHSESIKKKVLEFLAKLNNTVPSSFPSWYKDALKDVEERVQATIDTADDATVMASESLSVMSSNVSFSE
Sequence of UniProt Q08431 (Q08431 whole entry, looked up): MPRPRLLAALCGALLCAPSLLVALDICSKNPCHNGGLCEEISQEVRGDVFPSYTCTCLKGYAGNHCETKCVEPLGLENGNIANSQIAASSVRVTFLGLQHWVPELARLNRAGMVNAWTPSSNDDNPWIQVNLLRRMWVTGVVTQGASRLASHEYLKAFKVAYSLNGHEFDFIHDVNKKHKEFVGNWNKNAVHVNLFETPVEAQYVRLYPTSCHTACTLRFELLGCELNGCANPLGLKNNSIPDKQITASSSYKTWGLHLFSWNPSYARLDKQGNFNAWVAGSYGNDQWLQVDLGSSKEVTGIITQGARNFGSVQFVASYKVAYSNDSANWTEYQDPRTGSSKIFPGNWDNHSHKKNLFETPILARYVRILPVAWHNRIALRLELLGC
Sequence of UniProt P49137 (P49137 whole entry, looked up): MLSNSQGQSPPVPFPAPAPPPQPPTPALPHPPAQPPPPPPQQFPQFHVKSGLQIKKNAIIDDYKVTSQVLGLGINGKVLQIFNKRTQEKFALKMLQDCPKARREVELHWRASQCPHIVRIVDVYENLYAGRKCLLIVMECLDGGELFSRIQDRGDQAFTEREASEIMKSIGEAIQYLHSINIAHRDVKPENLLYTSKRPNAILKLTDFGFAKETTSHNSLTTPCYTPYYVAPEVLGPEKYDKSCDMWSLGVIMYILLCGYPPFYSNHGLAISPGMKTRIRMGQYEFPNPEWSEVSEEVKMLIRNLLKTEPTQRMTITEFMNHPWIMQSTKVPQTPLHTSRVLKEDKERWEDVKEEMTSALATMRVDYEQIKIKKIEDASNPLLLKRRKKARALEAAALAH
Sequence of UniProt P29966 (P29966 whole entry, looked up): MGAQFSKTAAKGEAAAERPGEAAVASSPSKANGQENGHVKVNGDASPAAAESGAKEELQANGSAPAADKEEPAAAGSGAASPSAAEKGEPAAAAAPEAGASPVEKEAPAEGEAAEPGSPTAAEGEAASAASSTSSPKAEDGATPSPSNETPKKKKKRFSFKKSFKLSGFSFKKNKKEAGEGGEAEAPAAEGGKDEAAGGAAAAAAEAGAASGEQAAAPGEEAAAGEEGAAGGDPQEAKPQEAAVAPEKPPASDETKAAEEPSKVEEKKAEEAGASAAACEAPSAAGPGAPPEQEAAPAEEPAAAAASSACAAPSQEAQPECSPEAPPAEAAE
Sequence of UniProt Q9H6V9 (Q9H6V9 whole entry, looked up): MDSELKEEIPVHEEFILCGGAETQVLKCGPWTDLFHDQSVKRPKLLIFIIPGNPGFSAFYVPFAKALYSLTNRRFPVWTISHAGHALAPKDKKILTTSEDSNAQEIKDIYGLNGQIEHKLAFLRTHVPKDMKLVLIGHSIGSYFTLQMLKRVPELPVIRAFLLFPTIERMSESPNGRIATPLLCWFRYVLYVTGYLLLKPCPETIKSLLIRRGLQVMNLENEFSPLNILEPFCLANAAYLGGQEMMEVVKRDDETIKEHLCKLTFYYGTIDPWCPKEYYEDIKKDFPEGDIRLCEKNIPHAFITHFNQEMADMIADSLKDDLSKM
Sequence of UniProt Q8IWA4 (Q8IWA4 whole entry, looked up): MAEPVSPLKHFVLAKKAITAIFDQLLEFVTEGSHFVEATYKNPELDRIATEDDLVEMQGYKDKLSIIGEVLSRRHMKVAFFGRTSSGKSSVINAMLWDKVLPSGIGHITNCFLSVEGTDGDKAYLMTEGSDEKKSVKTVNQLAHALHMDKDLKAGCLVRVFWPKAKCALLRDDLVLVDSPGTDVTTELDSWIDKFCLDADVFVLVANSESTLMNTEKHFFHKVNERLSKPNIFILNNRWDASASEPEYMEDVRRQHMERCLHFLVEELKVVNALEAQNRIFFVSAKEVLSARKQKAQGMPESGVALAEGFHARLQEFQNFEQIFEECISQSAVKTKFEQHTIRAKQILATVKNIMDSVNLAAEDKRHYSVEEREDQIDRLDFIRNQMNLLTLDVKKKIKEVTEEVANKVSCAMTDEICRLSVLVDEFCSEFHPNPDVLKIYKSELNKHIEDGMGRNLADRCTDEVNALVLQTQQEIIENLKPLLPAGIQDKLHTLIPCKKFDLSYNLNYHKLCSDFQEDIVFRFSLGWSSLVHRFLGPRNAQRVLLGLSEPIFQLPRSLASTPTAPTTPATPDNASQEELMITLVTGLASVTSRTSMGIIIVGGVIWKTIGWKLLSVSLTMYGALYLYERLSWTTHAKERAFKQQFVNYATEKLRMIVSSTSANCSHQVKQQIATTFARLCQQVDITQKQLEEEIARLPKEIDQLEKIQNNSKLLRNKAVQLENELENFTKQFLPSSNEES
Sequence of UniProt Q32MZ4 (Q32MZ4 whole entry, looked up): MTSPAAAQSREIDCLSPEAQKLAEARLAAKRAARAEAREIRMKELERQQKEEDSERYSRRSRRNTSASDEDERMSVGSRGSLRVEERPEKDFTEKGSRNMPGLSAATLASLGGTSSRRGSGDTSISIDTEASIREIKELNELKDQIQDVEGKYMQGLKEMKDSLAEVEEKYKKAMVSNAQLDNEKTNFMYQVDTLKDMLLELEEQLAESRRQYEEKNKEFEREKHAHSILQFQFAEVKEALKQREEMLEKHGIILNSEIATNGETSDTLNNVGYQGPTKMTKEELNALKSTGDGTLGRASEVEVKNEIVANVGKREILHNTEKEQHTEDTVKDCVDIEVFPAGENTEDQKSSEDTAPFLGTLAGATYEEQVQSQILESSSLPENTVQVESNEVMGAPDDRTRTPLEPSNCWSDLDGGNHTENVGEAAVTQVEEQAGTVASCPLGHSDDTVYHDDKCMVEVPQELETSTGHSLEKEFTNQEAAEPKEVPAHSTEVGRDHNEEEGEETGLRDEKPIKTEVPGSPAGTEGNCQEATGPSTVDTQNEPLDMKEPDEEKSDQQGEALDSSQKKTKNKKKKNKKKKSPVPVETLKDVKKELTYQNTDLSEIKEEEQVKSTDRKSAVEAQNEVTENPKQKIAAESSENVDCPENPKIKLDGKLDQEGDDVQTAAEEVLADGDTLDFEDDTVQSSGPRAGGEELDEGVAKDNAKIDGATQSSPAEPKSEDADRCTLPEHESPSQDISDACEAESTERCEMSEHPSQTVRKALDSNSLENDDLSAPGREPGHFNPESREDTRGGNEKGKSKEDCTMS
Sequence of UniProt P14174 (P14174 whole entry, looked up): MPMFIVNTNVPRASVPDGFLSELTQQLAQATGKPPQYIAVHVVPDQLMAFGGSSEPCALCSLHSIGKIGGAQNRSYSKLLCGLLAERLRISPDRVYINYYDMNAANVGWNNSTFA

Compound in the assay: C[C@@H](Oc1cc(-c2cnn(C3CCNCC3)c2)cnc1N)c1c(Cl)ccc(F)c1Cl [crizotinib]
As to the kind of experiment: log2 fold change, soluble protein after heating vs DMSO (PISA); higher = thermal stabilisation; K562 cells, 10 uM, 30 min; active = over 0.2 and 3.5 SD of the protein, either way, in both replicates (recomputed). In outline:
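K562 cells at 2×10^6 cells/mL were exposed to 10 μM compound for 30 min, then aliquots were heated for 3 min across 48°C-58°C, pooled, and extracted in PBS containing 0.5% NP-40 at 4°C. The supernatant after 21,000xg for 90 min was taken as soluble protein and measured by TMTpro 16plex LC-MS/MS with channel sums equalised. Thermal stability is reported relative to control samples, with values from duplicates. Fold changes are given on a log2 scale.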
MIEF1 (UniProt Q9NQG6): the log2 fold change was -0.31 (active).

LDAH isoform 2 (UniProt Q9H6V9): the log2 fold change is -0.308 (active). With MAPKAPK2 (UniProt P49137), the log2 fold change is -0.082 (inactive). To LIAS (UniProt O43766) belongs 0.03 (inactive). Turning to MFSD5 isoform 2 (UniProt Q6N075), the log2 fold change was -0.039 (inactive). Take LARP4B (UniProt Q92615): the log2 fold change is -0.1 (inactive). Take LAMP2 (UniProt P13473): the log2 fold change was 0.043 (inactive). To MAGEC2 (UniProt Q9UBF1) belongs 0.049 (inactive).

As for IGFBP4 (UniProt P22692), the log2 fold change was 0.064 (inactive). In the case of ILF3 isoform 7 (UniProt Q12906), the log2 fold change was -0.074 (inactive). To LTV1 (UniProt Q96GA3) belongs -0.143 (inactive); to MICU2 (UniProt Q8IYU8), -0.173 (inactive); to MCUR1 (UniProt Q96AQ8), 0.082 (inactive). For KDM1A isoform 2 (UniProt O60341), the log2 fold change is -0.036 (inactive).

Turning to LEMD2 (UniProt Q8NC56), the log2 fold change was -0.286 (active). As for LRRFIP1 (UniProt Q32MZ4), the log2 fold change is 0.037 (inactive). To LPIN1 isoform 7 (UniProt Q14693) belongs -0.184 (inactive). Regarding MFN1 (UniProt Q8IWA4), the log2 fold change was -0.026 (inactive). Regarding KIF1B isoform 4 (UniProt O60333), the log2 fold change is -0.067 (inactive). To MFGE8 (UniProt Q08431) belongs 0.04 (inactive). Consider MCCC2 (UniProt Q9HCC0), for which the log2 fold change is 0.028 (inactive). To MICU1 isoform 3 (UniProt Q9BPX6) belongs -0.207 (inactive); to LARP1 (UniProt Q6PKG0), -0.097 (inactive). MEPCE (UniProt Q7L2J0): the log2 fold change is 0.111 (inactive). To MAD2L1 (UniProt Q13257) belongs -0.076 (inactive). To KCTD2 (UniProt Q14681) belongs 0.02 (inactive); to LYPLA2 (UniProt O95372), 0.005 (inactive). To INPP5B (UniProt P32019) belongs -0.096 (inactive); to IPO11 isoform 2 (UniProt Q9UI26), 0 (inactive); to MARCKS (UniProt P29966), 0.198 (inactive).

As for KIF2C (UniProt Q99661), the log2 fold change was -0.171 (inactive). To LPCAT3 (UniProt Q6P1A2) belongs -0.121 (inactive); to KTN1 (UniProt Q86UP2), -0.078 (inactive). To MIF (UniProt P14174) belongs 0.025 (inactive); to LUC7L3 (UniProt O95232), -0.045 (inactive); to LUC7L (UniProt Q9NQ29), -0.028 (inactive).

As to KPNA1 (UniProt P52294), the log2 fold change was -0.169 (inactive). Consider KSR1 (UniProt Q8IVT5), for which the log2 fold change was -0.287 (inactive). Take MAP2K2 (UniProt P36507): the log2 fold change is -0.055 (inactive).

Source of the values: the supplement of paper PMC10849652.
